# Laboratory results taken from PubChem BioAssay (EPA / NIEHS).
# Results filed as inconclusive are left out. The source made the active and inactive calls. How the source made its calls, unless noted: active means hit-call score of the fitted dose curve at least 0.9, where 1 is the maximum; inactive means score below 0.9.
# Columns and labels:
# [1] = CCTE_Mundy_HCI_iCellGluta_NOG_NeuriteLength: CCTE's Neurite Outgrowth Assay in iCellGluta cells for Neurite Length, Mundy Lab (AID 2284318; active means hit-call score of the fitted dose curve at least 0.9, where 1 is the maximum)
# Method in brief: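 Automated high-content imaging of betaIII-tubulin (Alexa Fluor-488) and Hoechst-stained cells gave neurite length, normalized to the DMSO baseline.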
# [2] = CCTE_Deisenroth_5AR_NBTE_donor: CCTE's 5alpha-reductase NanoBRET Target Engagement Assay […], Deisenroth Lab (AID 2284319); settings: actives raise or lower the signal
# Method in brief: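 HEK293T cells were reverse transfected with an SRD5A2-NanoLuc vector for 20 h, exposed to test chemical (8 points, 10 nM - 29.9 uM) for 3 h, then testosterone tracer for 2 h more. Donor luminescence (460 nm) was read; bidirectional fit versus DMSO.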
# [3] = CCTE_Deisenroth_5AR_NBTE_acceptor: CCTE's 5alpha-reductase NanoBRET Target Engagement Assay - Autofluorescence Screen, Deisenroth Lab (AID 2284321); settings: actives raise or lower the signal;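 further: compound fluorescence in the acceptor channel under 460 nm excitation flags autofluorescence artifacts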
# Method in brief: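 Chemicals diluted to a nominal 100 uM in DMSO were scanned at 460 nm excitation. Samples were read in three independent runs (n=3). Gain or loss of acceptor signal was fitted relative to DMSO.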
# SRD5A2 (gene 6716) = assay: CCTE_Deisenroth_5AR_NBTE_ratio: CCTE's 5alpha-reductase NanoBRET Target Engagement Assay - Ratio, Deisenroth Lab (AID 2284322); settings: actives raise or lower the signal
# Method in brief: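 HEK293T cells transiently expressing an SRD5A2-NanoLuc fusion (20 h post-transfection) were exposed to test chemical (10 nM - 29.9 uM, 8 points) for 3 h, then testosterone tracer for a further 2 h. Acceptor/donor BRET ratio was fitted bidirectionally against DMSO baseline.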
# [4] = IUF_NPC1_cytotoxicity_72hr: Cytotoxicity Assessment at 72 hours in the Leibniz Research Institute for Environmental Medicine (IUF) Neural Progenitor Cell Proliferation Assay (NPC1) (AID 2284332; active means hit-call score of the fitted dose curve at least 0.9, where 1 is the maximum;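 further: rising LDH signal means more cytotoxicity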)
# Method in brief: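 Membrane-integrity loss is scored from LDH released into the medium, detected as resorufin fluorescence, with activity fitted upward relative to baseline. Test material stays on human fetal-derived progenitor spheres for 72 h.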
# [5] = CCTE_Mundy_HCI_iCellGluta_NOG_NeuronCount: CCTE's Neurite Outgrowth Assay in iCellGluta cells for Neuron Count, Mundy Lab (AID 2284340; active means hit-call score of the fitted dose curve at least 0.9, where 1 is the maximum;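 further: cells fixed about 48 h after compound addition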)
# Method in brief: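 Neuron count read by automated high-content imaging of Hoechst 33342 and betaIII-tubulin/Alexa Fluor-488 labelling in human iPSC glutamatergic neurons. Activity fitted relative to DMSO.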
# TTR (gene 7276) = assay: CCTE_GLTED_hTTR_0.5uM: CCTE's human Transthyretin (hTTR) Inhibition Assay, with 0.5uM TTR, Great Lakes Toxicology and Ecology Division (GLTED) Lab (AID 2284320)
# Method in brief: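 Probe (ANSA) displacement from 0.5 uM human transthyretin was followed by fluorescence (ex 380, em 475) after a 2 h incubation with chemical. Activity was scored as signal loss and fitted positively relative to DMSO.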
# [6] = system: Brachyury (BRA) Protein Expression, Deisenroth Lab, TBXT (gene 6862); assay: CCTE_Deisenroth_DEVTOX-GLR_legacy_Bra: (Legacy) CCTE's DevTox GLR-Endo Assay Evaluation of Brachyury (BRA) Protein Expression, Deisenroth Lab (AID 2284329)
# Method in brief: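 Percent Bra-positive cells, scored by high-content imaging against a threshold of 5x BMAD over the undifferentiated control median, with the 0.2% DMSO median subtracted. RUES2-GLR cultures were dosed twice at 24 h intervals across a 48 h differentiation, at 1 nM–200 uM in ten steps, with n=4 replicates.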
# [7] = CCTE_Deisenroth_DEVTOX-GLR_legacy_CellCount: (Legacy) Viability Assessment in CCTE's DevTox GLR-Endo Assay, Deisenroth Lab (AID 2284331); settings: actives raise or lower the signal
# Method in brief: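 RUES2-GLR human pluripotent cells were seeded 24 h, then differentiated 48 h with two compound doses at 24 h intervals (10-point, 1 nM - 200 uM). Fixed nuclei were imaged and counted; bidirectional fitting versus 0.2% DMSO.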
smiles,measurement,setting,value
Cc1noc(NS(=O)(=O)c2ccc(N)cc2)c1C,outcome,[1],inactive
CC1=NN(c2ccc(S(=O)(=O)O)cc2)C(=O)C1N=Nc1ccccc1 (stereo not drawn),outcome,[2],inactive
same,outcome,[3],inactive
same,AC50,SRD5A2 (gene 6716),10 µM (active)
CCCCCCCCCCCC(=O)N(C)CC(=O)O,outcome,[2],inactive
same,outcome,[3],inactive
same,outcome,SRD5A2 (gene 6716),inactive
C=CCOC(=O)c1ccc(C(=O)OCC=C)c(C(=O)OCC=C)c1,outcome,[2],inactive
same,outcome,[3],inactive
same,outcome,SRD5A2 (gene 6716),inactive
O=S(=O)(O)c1ccc(N=Nc2c(O)ccc3ccccc23)cc1,AC50,[2],13.3 µM (active)
same,outcome,[3],inactive
same,AC50,SRD5A2 (gene 6716),26.6 µM (active)
Cc1c(C(=O)c2c[nH]n(C)c2=O)ccc(S(C)(=O)=O)c1C1=NOCC1,outcome,[1],inactive
same,outcome,[4],inactive
same,outcome,[5],inactive
CCCCCCCCCC[N+](C)(CCCCCCCCCC)CCC[Si](OC)(OC)OC,AC50,[2],33.2 µM (active)
same,AC50,[3],33.4 µM (active)
same,outcome,SRD5A2 (gene 6716),inactive
O=C(O)C(F)(F)C(F)(F)C(F)(F)C(F)(F)C(=O)O,AC50,TTR (gene 7276),5.53 µM (active)
same,outcome,[5],inactive
COc1ccc(-c2coc3cc(O)cc(O)c3c2=O)cc1,outcome,[2],inactive
same,outcome,[3],inactive
same,AC50,SRD5A2 (gene 6716),23.6 µM (active)
CC1(C)[C@@H]2CC[C@@]1(C)C(=O)C2,outcome,[6],inactive
same,outcome,[7],inactive
Oc1ccc(-c2ccccc2)c(Cl)c1,outcome,[2],inactive
same,outcome,[3],inactive
same,outcome,SRD5A2 (gene 6716),inactive
CCCCNS(=O)(=O)c1ccccc1,outcome,[1],inactive
same,outcome,[4],inactive
same,outcome,[5],inactive
CCCCCCCCCCCCCC(=O)OC(C)C,outcome,[2],inactive
same,outcome,[3],inactive
same,outcome,SRD5A2 (gene 6716),inactive
CC(C)(C)NC(=O)[C@H]1CC[C@H]2[C@@H]3CC[C@H]4NC(=O)C=C[C@]4(C)[C@H]3CC[C@]12C,outcome,[2],inactive
same,outcome,[3],inactive
same,AC50,SRD5A2 (gene 6716),0.00734 µM (active)
